Each structure is given as a SMILES string. In all, about 400,000 compounds went through this assay and about 2,100 (0.53%) were called active. Not shown: some 14% with an inconclusive outcome. How the calls were made is not given here. This excerpt belongs to a sample that is enriched for actives.

Ataxin-2 (Homo sapiens), sequence (Q99700 whole entry): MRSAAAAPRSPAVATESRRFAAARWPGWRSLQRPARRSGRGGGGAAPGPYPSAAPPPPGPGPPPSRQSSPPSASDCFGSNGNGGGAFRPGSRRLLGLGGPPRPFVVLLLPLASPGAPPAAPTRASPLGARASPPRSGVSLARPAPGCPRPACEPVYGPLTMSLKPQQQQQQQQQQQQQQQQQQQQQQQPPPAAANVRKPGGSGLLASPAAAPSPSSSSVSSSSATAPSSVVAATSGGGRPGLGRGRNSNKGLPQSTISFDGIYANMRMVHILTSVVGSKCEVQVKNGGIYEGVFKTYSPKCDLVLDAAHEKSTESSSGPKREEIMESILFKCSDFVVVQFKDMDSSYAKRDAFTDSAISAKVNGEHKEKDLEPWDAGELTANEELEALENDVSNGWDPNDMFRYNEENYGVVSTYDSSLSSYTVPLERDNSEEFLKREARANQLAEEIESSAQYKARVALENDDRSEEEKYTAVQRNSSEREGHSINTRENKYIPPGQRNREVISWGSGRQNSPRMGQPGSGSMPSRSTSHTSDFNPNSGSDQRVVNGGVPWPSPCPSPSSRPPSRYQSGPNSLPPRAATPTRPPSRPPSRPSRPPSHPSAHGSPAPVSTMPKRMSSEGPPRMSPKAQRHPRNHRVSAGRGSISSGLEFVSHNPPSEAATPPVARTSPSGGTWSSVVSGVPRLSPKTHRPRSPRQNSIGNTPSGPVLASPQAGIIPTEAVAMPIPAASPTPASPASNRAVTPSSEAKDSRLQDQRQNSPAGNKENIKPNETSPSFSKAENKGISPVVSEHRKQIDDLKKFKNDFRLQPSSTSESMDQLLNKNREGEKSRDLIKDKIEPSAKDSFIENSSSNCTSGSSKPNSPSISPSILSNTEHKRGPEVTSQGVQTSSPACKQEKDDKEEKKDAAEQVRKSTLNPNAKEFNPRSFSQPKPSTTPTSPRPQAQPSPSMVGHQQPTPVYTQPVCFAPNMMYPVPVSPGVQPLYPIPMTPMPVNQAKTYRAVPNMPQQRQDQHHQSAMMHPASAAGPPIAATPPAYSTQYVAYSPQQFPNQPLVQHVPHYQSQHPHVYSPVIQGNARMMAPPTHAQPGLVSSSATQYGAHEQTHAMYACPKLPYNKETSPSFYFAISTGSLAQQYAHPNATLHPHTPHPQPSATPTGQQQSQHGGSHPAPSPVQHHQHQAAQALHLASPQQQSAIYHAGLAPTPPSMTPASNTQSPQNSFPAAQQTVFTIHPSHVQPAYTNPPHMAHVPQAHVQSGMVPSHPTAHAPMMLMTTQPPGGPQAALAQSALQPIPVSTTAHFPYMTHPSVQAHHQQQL

This test concerns the target Ataxin-2 (Homo sapiens) (UniProt Q99700). Put plainly: qHTS for Inhibitors of ATXN expression. Format: functional. (qHTS replaces the single test concentration by a dilution series.)
Regarding `CC12CC3(C)CC(C)(C1)CC(C(=O)NCc1ccccn1)(C2)C3`, the Potency entry was “inactive”. The entry for `COCCCn1/c(=N/C(=O)c2ccccc2)c(C#N)cc2c(=O)n3cccc(C)c3nc21` is “inactive”; for `CC/N=c1\scc(C)n1/N=C/c1cc(Br)c(O)c(OC)c1` it is “inactive”. Next, `Cc1c(C2(O)CCCCC2)[nH]c2cc(C(F)(F)F)ccc12`: 35.5 µM (active); `CCCCn1nc(NC(=O)c2cccs2)c2cc3cc(OC)ccc3nc21`: “inactive”. The entry for `Cc1nc2scc(-c3ccccc3)c2c(=O)n1N=C1C=CC(=O)C=C1` is “inactive”. Consider `CCOC(=O)[C@]12Cc3c(cc(OC)c(OC)c3OC)[C@H]1N(CCC(=O)OC)C(=O)c1cc(OC)ccc12`, for which the Potency is 22.4 µM (active). The entry for `CCn1nc(C)c(/C=N/NC(=O)c2nc3nc(C)cc(C)n3n2)c1C` is “inactive”; for `O=c1oc2cc(O)ccc2cc1-c1ccccc1` it is “inactive”. Next, `CCCCc1c(-c2cccc(OC)c2)ncn1CCc1ccccc1OC`: 39.8 µM (active); `COc1ccccc1C1c2c(-c3ccc(Cl)cc3)n[nH]c2C(=O)N1c1ccc(C)cc1` (stereo unspecified): 39.8 µM (active); `COc1ccc(C(=O)/C=C/c2ccc(O)cc2)c(O)c1CC=C(C)C`: 39.8 µM (active).

In the case of `Cc1c(CCC(=O)O)c(=O)oc2c(C)c3occ(-c4ccc(Br)cc4)c3cc12`, the Potency entry is “inactive”. Next, `Cc1noc(C)c1-c1nnc(-c2ccc(OC(F)(F)F)cc2)o1`: “inactive”; `CCSc1nnc(-c2sc3nnc(-c4ccccc4)c(-c4ccccc4)c3c2N)o1`: “inactive”; `O=C(O)c1ccc(OS(=O)(=O)c2cccc(C(F)(F)F)c2)cc1`: “inactive”. The figure for `CN1CCN(c2ccc(NC(=O)c3ccc(-c4ccc(Cl)cc4)o3)cc2)CC1` is 25.1 µM (active); for `O=C(C=Cc1cccnc1)c1ccccc1` it is 39.8 µM (active). The figure for `CN1C[C@@H]2[C@@H]3C(=O)N(Cc4ccccc4)C(=O)[C@@H]3[C@](Cc3ccccc3)(C1=O)N2C(=O)c1ccc(C(C)(C)C)cc1` is 15.8 µM (active); for `COc1ccc(/C=C2/C(=O)ON=C2C)cc1Br` it is “inactive”.

Turning to `CCOC(=O)c1c(C)[nH]c2c1-c1ccccc1C(=O)C2=O`, the Potency was 2.82 µM (active). Next, `N#CC1=C(N)Oc2cc(N)ccc2C1c1ccccc1Cl` (stereo unspecified): “inactive”; `COc1ccc(NC(=O)Cc2nnc(SCC(=O)NC3=NCCS3)n2C)cc1`: “inactive”; `COCCNC(=O)/C(C#N)=C1\N=C(NC(=O)c2ccco2)c2ccccc21`: “inactive”. The entry for `C=CS(=O)(=O)c1c2cc(OC)ccc2nc2ccc(OC)cc12` is “inactive”; for `CC(=O)c1cn(-c2ccc(Cl)cc2)c(=O)n(Cc2ccc(F)cc2)c1=O` it is “inactive”; for `CN(C)CCCN(C(=O)/C=C/c1cccs1)c1nc2ccc(F)cc2s1` it is 39.8 µM (active). For the compound `CC(=O)c1ccc(-c2ccc(C(=O)N(C)Cc3nc(O)c4ccccc4n3)o2)cc1`, the Potency result was “inactive”. For the compound `Cc1cc(C(=O)c2ccc(Cl)cc2)c(NC(=O)CCl)s1`, the Potency was 39.8 µM (active). With `CN(C)S(=O)(=O)c1cccc(NC(=O)CSc2cccc3cccnc23)c1`, the Potency is 39.8 µM (active). The entry for `Nn1c(Cc2ccccc2)nc2ccccc2c1=O` is “inactive”. The entry for `COc1cc2c(cc1/C=C1/NC(=O)N(CC(=O)Nc3ccccc3)C1=O)OCO2` is “inactive”; for `Cc1ccc(-c2cc(C#N)c(=O)n(Cc3c(Cl)cccc3Cl)c2)cc1` it is “inactive”. Next, `COC(=O)c1cc(=O)n(CCc2ccccc2F)/c(=N/c2ccc(F)c(Cl)c2)s1`: 33.6 µM (active).

With `Cc1cc(OCC(=O)OCC(=O)NCC2CCCO2)ccc1Cl` (stereo unspecified), the Potency result was “inactive”. The entry for `Cc1ccc(NC(=O)CN(C)C(=O)COC(=O)c2nccnc2N)cc1` is “inactive”. Next, `COc1ccc(CCNC(=S)NC(=O)c2cc(OC)c(OC)c(OC)c2)cc1OC`: “inactive”; `CCOC(=O)c1cc2c(=O)n3ccccc3nc2n(CC2CCCO2)/c1=N/C(=O)/C=C/c1ccccc1` (stereo unspecified): “inactive”; `O=C(Cc1ccc(Br)cc1)N(Cc1ccccc1)c1ccccn1`: “inactive”. On to `Cc1cc(-c2ccc(Br)s2)nc(-n2cccc2)n1`, for which the Potency result is “inactive”. Next, `O=C(Nc1ccc(C(=O)NCCCN2CCN(c3ccc(F)cc3)CC2)cc1)C1=CSCCO1`: “inactive”; `CCOc1ccc(Nc2nc3c(C)cccc3cc2C#N)cc1`: “inactive”. Next, `O=C(NCCN1C(=O)S/C(=C\c2ccc(Cl)c([N+](=O)[O-])c2)C1=O)C1=COCCO1`: 25.1 µM (active); `COc1ccc(C2=NS(=O)(=O)N(C)C(C(=O)NC3CCCC3)=C2)cc1`: “inactive”.

As to `CCCN1C/C(=C/c2cccc([N+](=O)[O-])c2)C(=O)/C(=C/c2cccc([N+](=O)[O-])c2)C1`, the Potency was 4.47 µM (active). Turning to `COc1ccc(C/C(C)=N/NC(=S)Nc2ccccc2)cc1`, the Potency was 35.5 µM (active).

For `CCCc1cnc(Nc2nc(C(N)Cc3ccc(C(F)(F)F)cc3)cs2)nc1` (stereo unspecified), the Potency was 22.4 µM (active).

Consider `O=C/C(=N\Nc1ccccc1)C(=O)c1ccc(Cl)cc1`, for which the Potency was 9.47 µM (active). Next, `CC1(C(=O)Nc2cccc3ccccc23)CC1(Br)Br` (stereo unspecified): “inactive”; `Cc1cccc(-c2nnc(SCc3cc(=O)c4c(C)cc(C)cc4[nH]3)[nH]2)c1`: 39.8 µM (active). With `CCOC(=O)c1cc2c(=O)n3ccccc3nc2n(CC(C)C)/c1=N\C(=O)COc1ccc(Cl)cc1`, the Potency result is “inactive”. In the case of `NC(=O)c1cc(S(=O)(=O)NCc2ccccc2)cs1`, the Potency entry was “inactive”. For `Cc1cccc(C(=O)NCCc2nc3ccccc3n2Cc2ccc(Cl)cc2)c1`, the Potency is 28.2 µM (active). The figure for `CC1=NNC(=O)/C1=C\c1cn(-c2ccccc2)nc1-c1ccc(F)cc1` is 8.91 µM (active). Next, `O=C(COC(=O)c1ccc2[nH]c3c(c2c1)CCCC3)NC1CCS(=O)(=O)C1` (stereo unspecified): “inactive”. Next, `Cc1cccc(NC(=O)CSc2nc3ccc(NC(=O)c4ccccc4)cc3s2)c1`: 39.8 µM (active).

Take `COC(=O)c1ccccc1-c1c2ccc(=N)cc-2oc2cc(N)ccc12`: the Potency result was “inactive”. As for `CN(C)CC(C(=O)c1ccccc1)c1ccccc1` (stereo unspecified), the Potency is 20 µM (active). The entry for `C/C(=N\Nc1nc2ccccc2s1)c1ccc(Br)s1` is “inactive”.

Consider `CCn1cc(C(=O)N(C)Cc2ccc(OC(F)F)cc2)c(=O)c2ccc(C)nc21`, for which the Potency result was “inactive”. Next, `CCCC(=O)NCCc1nc2cc([N+](=O)[O-])ccc2n1C`: “inactive”. The entry for `O=C(C1CCN(S(=O)(=O)c2c(Cl)cccc2Cl)CC1)N1CCCCCCC1` is “inactive”; for `C(=N\NC1=NCCN1)/c1ccncc1` it is “inactive”; for `CC(C)C1C(=O)N(Cc2cn(CCC3OCCCO3)nn2)CCS(=O)(=O)N1Cc1ccc(-c2ccc(Cl)c(Cl)c2)cc1` (stereo unspecified) it is 31.6 µM (active).

For the compound `CC(NC(=O)OCc1ccccc1)C(=O)Oc1cc2oc(=O)cc(-c3ccccc3)c2cc1Cl` (stereo unspecified), the Potency result is “inactive”. The entry for `N=c1c(C(=O)NCc2ccc(F)cc2)cc2c(=O)n3ccccc3nc2n1Cc1cccnc1` is “inactive”. Take `O=C(OCCOc1cccc(Cl)c1)c1ccc2ncsc2c1`: the Potency result was “inactive”. The entry for `O=C(CCCc1c[nH]c2ccccc12)Nc1ccc2ccccc2c1` is “inactive”; for `N#Cc1sc2nc(-c3cccs3)cc(-c3ccc(Cl)cc3)c2c1N` it is “inactive”.

In the case of `Cc1ccccc1N(C(=O)c1snc(C(N)=O)c1N)C(C(=O)NCC1CCCO1)c1ccc(F)cc1` (stereo unspecified), the Potency result was “inactive”. The entry for `COc1ccc(CNC(=O)C[S+]([O-])Cc2nc(-c3ccc(C)cc3)oc2C)cc1` (stereo unspecified) is “inactive”; for `c1cncc(-c2nnc(-c3cccnc3)nn2)c1` it is 35.5 µM (active); for `CCOC(=O)c1c(NC(=O)Nc2ccc(C)cc2)sc2c1CCN(C)C2` it is “inactive”. The entry for `O=C(NCC1CCCCC1)c1ccc(Cl)c(S(=O)(=O)N2CCOCC2)c1` is “inactive”; for `CCOC(=O)c1cc2c(OC)c(OC)ccc2c2ncc(C#N)c(O)c12` it is “inactive”; for `CN(C)CCNc1ncnc2c1sc1nc(-c3ccccc3)c3c(c12)CCCC3` it is 25.1 µM (active). Next, `C#CCNC(=O)C(C)c1ncc(C(F)(F)F)cc1Cl` (stereo unspecified): “inactive”; `OC(CNCCC1C=Nc2ccccc21)Cn1c2ccc(Cl)cc2c2cc(Cl)ccc21` (stereo unspecified): 35.5 µM (active); `C=Cn1cc[n+](CC(=O)c2ccc(Br)cc2)c1`: “inactive”. Turning to `CC(=O)c1ccc(NC(=O)COC(=O)C2CC3C=CC2C3)cc1` (stereo unspecified), the Potency result is “inactive”.

For the compound `CC(=O)NC(CC(C)C)C(=O)NC(Cc1ccccc1)C(=O)CCl` (stereo unspecified), the Potency is 18.9 µM (active). Next, `Cc1oc(-c2cccc(NC(=O)c3ccccn3)c2)nc1CNC(=O)C#Cc1ccccc1`: “inactive”; `Cc1cc(-n2c(=O)c(C#N)cc3c(=O)n4cccc(C)c4nc32)no1`: “inactive”; `O=C(CC1N=C2c3ccccc3N=C(SCC(=O)Nc3cccc(C(F)(F)F)c3)N2C1=O)NCc1cccs1` (stereo unspecified): 39.8 µM (active). The entry for `O=C(O)c1cc2c(ncc3c(=O)n(-c4ccccc4)[nH]c32)s1` is “inactive”; for `Cc1cc(NC(=O)Nc2ccc(OCc3ccccc3)cc2)n(C)n1` it is “inactive”. Take `CCN(CC)c1ccc2c(C)c(CN3CCOCC3)c(=O)oc2c1`: the Potency result is “inactive”.

Consider `CCN1CCC(O)(/C=C/c2ccc(C(C)C)cc2)C(C(=O)/C=C/c2ccc(C(C)C)cc2)C1` (stereo unspecified), for which the Potency was 25.1 µM (active). The figure for `CCCCc1ccc(NC(=O)CSc2nc(=O)n(CCN(CC)CC)c3c2CCCC3)cc1` is 39.8 µM (active); for `CN(C)C(=O)c1coc2nc3ccccc3nc12` it is “inactive”; for `COc1cccc(-c2ccc3c(N)c(C(=O)c4ccc(Br)cc4)sc3n2)c1` it is “inactive”.

On to `COCCCn1c(=N)c(C(=O)NC2CCCC2)cc2c(=O)n3ccccc3nc21`, for which the Potency result is “inactive”. Next, `O=C(NP(=O)(N1CCOCC1)N1CCOCC1)C1=C(N2CCOCC2)/C(=C\c2ccccc2)CC1`: “inactive”; `O=C(NCc1ccc(S(=O)(=O)Nc2ccccc2Cl)s1)c1ccccc1`: “inactive”; `CCc1cc(=O)oc2cc3occ(-c4ccc(OC)c(F)c4)c3cc12`: 22.4 µM (active). The entry for `Cc1ccc(C(=O)N/N=C/c2ccc(-c3ccc(Br)cc3[N+](=O)[O-])o2)o1` is “inactive”.

The values are drawn from ChEMBL document CHEMBL1201862, “PubChem BioAssay data set” (2004).
